Pf growth 48h: inhibits P. falciparum growth in the first generation, 48 h; 310,000 tested, 5.9% active; P. falciparum luciferase growth in erythrocytes, 48 h; Potency, µM (series often up to 28.7 µM), inactives show top-dose activity change, negative = inhibition, most hits filed as inhibitors; further: potency means the concentration at half of the fitted maximal effect; on the % scale 0 is the no-effect control and ±100 the full control effect
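In quantitative HTS format, infected erythrocytes bearing luciferase-reporter parasites were treated for a single generation at 37 C. Luminescence after adding detection reagent served as the growth measure.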
Shiga inhibitor: blocks Shiga toxin action in Vero cells. Vero cells, Shiga toxin protein synthesis inhibition reporter. inhibition, % at 38.7 µM. 290,000 tested, 9.2% active. AID 2315; in the data active means inhibition mostly above about 28%, no sharp cut-off; inactive means mostly below about 43%; further: 0% is about no effect
Cycloheximide cs: counter-screen for Shiga toxin inhibitors: cycloheximide protein synthesis inhibition; cell reporter, cycloheximide protein synthesis inhibition counterscreen; max response, %; 300,000 tested, 12% active; AID 2314; in the data active means max response mostly above about 13%, no sharp cut-off; inactive means mostly below about 14%; further: read at 38.3 µM for the half of the compounds with a filed dose; 0% is about no effect
Pf growth 96h: P. falciparum growth inhibition at 96 hour, primary screen for plastid delayed-death inhibitors; P. falciparum luciferase reporter growth, 96 h; Potency, µM (top dose mostly 28.7 µM), for inactives: at the top dose activity change, negative = inhibition, usual class: inhibitors; 320,000 tested, 6.9% active; AID 504834; further: potency means the concentration at half of the fitted maximal effect; on the % scale 0 is the no-effect control and ±100 the full control effect
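P. falciparum expressing integrated firefly luciferase grown in erythrocytes (2% hematocrit, 0.05% parasitemia final) with compounds for 96 hours at 37 C, 5% CO2. Growth inhibition read as loss of luminescence after adding luciferase detection reagent.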
* marks the source's active call; other numbers are inactive results; i = inactive; ? = inconclusive; / = no result given; [ ] = remark or other dose. In the library only some 21% were active in any assay of this set; here they are far more common. Unless noted, the call rests on the fitted dose curve; in most records, active means well fitted inhibition curve with a large enough effect; inconclusive means small, poorly fitted or top-dose-only effect, or another doubt; inactive means no such curve, though single readings can be large or run the other way.

SMILES	Pf growth 48h	Shiga inhibitor	Cycloheximide cs	Pf growth 96h
Cc1ccc[n+](CC(=O)c2ccc(Br)cc2)c1C	?	13.7	10.4	62.9%
O=C(Nc1cccc(NC(=O)c2ccco2)c1)c1ccc2c(c1)OCCO2	31.8%	43.0	21.6	-2.4%
CCOc1ccc(S(=O)(=O)N/N=C2/CC(c3ccccc3)Oc3ccccc32)cc1 (stereo not drawn)	/	32.4	29.7*	?
CCCCNC(=O)C(c1ccc(-c2ccccc2)cc1)N(CCN1CCOCC1)C(=O)CCCCCN1C(=O)NC(c2ccc([N+](=O)[O-])cc2)C(C(=O)OCc2ccccc2)=C1C (stereo not drawn)	1.31µM*	-11.2	-4.8	3.29µM*
CC1(C)CC(=O)C2=C(C1)Nc1ncnn1C2c1cccs1 (stereo not drawn)	-3.7%	-10.8	1.5	-4.6%
CC(=O)c1ccc(NC(=O)CN2C(=O)COc3ccc(S(=O)(=O)N4CCCC4)cc32)cc1	27.8%	-6.5	1.2	1.4%
Cc1cc(C#N)c(C)n1-c1cc(S(=O)(=O)N2CCOCC2)ccc1N1CCCC1	?	-0.9	-1.8	?
COC(=O)C(Cc1ccccc1)NC(=O)C(N)CC(=O)O (stereo not drawn)	-0.2%	/	/	-0.5%
COC(=O)C1=C(c2ccc(C(C)=O)cc2)C[C@@H]2CC[C@H]1N2C(=O)NC1Cc2ccccc2C1	?	/	/	-26.0%
O=C(N/N=C1\CC(c2ccccc2)Oc2ccccc21)c1ccc(O)cc1 (stereo not drawn)	?	118.2*	40.5*	?
C#Cc1ccc([C@H]2C=C(C(=O)N3CCN(Cc4ccc5c(c4)OCO5)CC3)O[C@@H](OCC)[C@@H]2CCCO)cc1	4.15µM*	-4.1	1.0	4.15µM*
CCOC(=O)N1CCN(Cc2nc3cc(NC(=O)c4cccs4)ccc3n2CC)CC1	2.94µM*	6.7	24.7*	112.6%
O=C(CN1C(=O)/C(=C\c2ccco2)SC1=S)Nc1ccc(O)cc1C(=O)O	-8.2%	7.5	1.1	?
N=C(N)SCc1ccc(O)c([N+](=O)[O-])c1	49.6%	-2.7	10.8	47.8%
O=C(Cn1cccc1C(=O)c1ccccc1)NCc1ccccc1	/	22.3	9.2	/
O=C(Cc1ccccc1)Nc1ccc(S(=O)(=O)N2CCCC2)cc1	-8.6%	14.7	15.0	?
Cc1ccc(C(=O)NNc2nc3ccccc3nc2C(F)(F)F)cc1	5.3%	13.2	-1.7	31.0%
CC1CCN(CCc2nc3cc(NC(=O)COc4ccc([N+](=O)[O-])cc4)ccc3n2C)CC1	3.7µM*	-3.6	7.3	?
Cc1cccc(-n2c(O)c(C=Nc3cccc(O)c3)c3ccccc3c2=O)n1	?	-9.2	10.7	-23.5%
CCOc1ccc(C(C)=O)cc1COC(=O)CCc1cc(OC)c(OC)c(OC)c1	?	1.0	-2.7	8.28µM*
COC(=O)C1=C(C)NC(C)=C(C(=O)OCCNCc2ccccc2)C1c1cccc([N+](=O)[O-])c1 (stereo not drawn)	/	-0.6	-2.1	/
COc1ccc(N2CC(C(=O)N3CCN(C(=O)c4ccco4)CC3)CC2=O)cc1 (stereo not drawn)	-16.3%	-6.4	-5.8	14.5%
COc1ccc(NC(=O)C(NC(C)=O)C(=O)Nc2ccc(F)cc2)cc1 (stereo not drawn)	-11.0%	6.1	2.2	-15.6%
Nc1nc(-n2cnnc2)nn1-c1ccccc1	6.9%	8.5	-1.9	1.7%
C/C(CC(=O)Nc1ccc(Cl)cc1Cl)=N\NC(=O)c1ccco1	21.9%	116.4*	36.9*	17.8%
SMILES	Pf growth 48h	Shiga inhibitor	Cycloheximide cs	Pf growth 96h
COc1ccc(NCC(=O)N/N=C/c2ccc3c(c2)OCCO3)cc1	26.9%	44.1	22.1*	0.0%
CCC(=O)Oc1ccc(C(=O)Nc2ccc3c(c2)OCO3)cc1	118.0%	107.5*	46.4*	1.1%
CCC(=O)NNc1ncnc2ccccc12	23.1%	-9.5	0.6	27.6%
Cn1c(CN2CCCCC2)nc2cc(NC(=O)c3cccc(Br)c3)ccc21	/	19.1	15.1	4.65µM*
COc1ccc(NC(=S)NC(=O)c2cncc(Br)c2)c(OC)c1	38.0%	17.4	-1.7	24.4%
O=C(NCC1CCN(Cc2cccc(Cl)c2)CC1)C1CCCN(c2ncnc3c2nc2n3CCCCC2)C1 (stereo not drawn)	?	9.0	-3.9	-18.6%
O=S(=O)(c1ccc(N2CCN(CCO)CC2)nc1)N1CCOCC1	13.1%	/	/	26.2%
N=C1/C(=C/c2ccc(OCc3ccccc3F)cc2)C(=O)N=C2SC(CC(=O)N3CCOCC3)=NN12	8.2%	84.7*	22.5*	-4.9%
Cc1ccc(CNC(=S)N2CCOCC2)cc1	-2.2%[5.75 µM]	2.1	-5.8	20.0%
Cc1ccc(S(=O)(=O)NCCC(=O)OCC(=O)NCCc2ccccc2)cc1C	8.5%	/	/	10.8%
COc1cc(OC)c(NS(=O)(=O)c2ccc(Cl)c(C(=O)OC(C)C(=O)N3CCCC3)c2)cc1Cl (stereo not drawn)	-11.0%	-16.0	1.8	-28.6%
COc1ccc(SCC(CC(C)C)N2CCN(C)CCC2=O)cc1 (stereo not drawn)	/	52.7*	25.3*	/
CCCCCc1nc2c(c(=O)c3ccccc3n2C)c(=O)n1C1CCCCCC1	?	-10.0	-4.8	11.7µM*
CC[n+]1c(/C=C/N(C)c2ccccc2)oc2ccc(F)cc21	2.94µM*	9.3	0.3	?
O=C1CCN(C(=O)CNC(=O)Cc2ccccc2)CC1	?	-17.8	1.4	22.4%
CCC(=O)Nc1nc2ccc(S(C)(=O)=O)cc2s1	14.5%	24.9	14.0	?
CC(NCc1ccc(Cl)cc1Cl)C(O)c1ccccc1 (stereo not drawn)	1.04µM*	43.4	21.1	1.47µM*
O=[N+]([O-])c1ccc(NC(=S)NCCc2ccc(F)cc2)cc1	10.4µM*	13.0	3.0	5.22µM*
O=C(NCCN1CCOCC1)c1cccn2c(=O)c3c4c(sc3nc12)CCCC4	-14.2%	-5.2	-0.7	-7.1%
O=C(N/N=C1\CC(c2ccccc2)Oc2ccccc21)c1cccnc1 (stereo not drawn)	?	7.1	6.3	19.1%
O=C(NC1CCCC1)c1cc2nc(-c3ccco3)cc(C(F)(F)F)n2n1	-0.3%	-8.0	-1.9	37.7%
CCOC(=O)c1c(NC(=O)CN(CC)CC)sc2c1CCN(C(=O)OCC)C2	9.28µM*	-22.1	-1.8	8.28µM*
CC(C)CC(=O)Nc1nnc(CSCc2ccc(F)cc2)s1	-6.6%	10.2	-0.4	?
COCc1cc(C)nc(Oc2ccccc2)c1C#N	-27.0%	-3.7	-3.0	-9.8%
COC(=O)C1=C(c2ccccc2OCc2ccccc2)C[C@@H]2CC[C@H]1N2C(=O)NCc1cccc(C(F)(F)F)c1	10.4µM*	/	/	?
SMILES	Pf growth 48h	Shiga inhibitor	Cycloheximide cs	Pf growth 96h
Cn1c(=O)n(C)c2cc(/C=N/NC(=O)c3ccc(Cl)cc3Cl)ccc21	16.0%	3.2	7.5	0.3%
CC(C)CCn1c(=S)[nH]c2ncccc2c1=O	6.0%	-0.5	2.3	?
O=C(Nc1ccccc1N1CCCC1)c1ccc(Br)o1	-24.6%	21.5	9.2*	-11.9%
Oc1ccccc1C1CCCCC1c1ccccc1 (stereo not drawn)	7.38µM*	-9.1	1.9	?
COc1ccc(CNC(=O)Nc2ccc([N+](=O)[O-])cc2)cc1	/	38.5	16.8	/
CC(=O)/C=C/c1ccc2ccccc2n1	?	27.6	22.4*	?
Cc1ccc(Cl)cc1Nc1nc(N2CCOCC2)nc(N2CCOCC2)n1	-6.3%	-5.9	11.3	-9.8%
O=C(Nc1nncs1)c1ccc2c(c1)OCO2	72.6%	55.0*	21.8*	?
N#C/C(=C/c1ccc(O)c(O)c1)c1nc2ccccc2[nH]1	1.7%[0.00184 µM]	76.6*	26.2*	4.3%
